Screening results (PubChem BioAssay)
SMARCA2 activ: SMARCA2 function activation, primary screen; AID 652017; MG213 cells, MMTV-luciferase reporter, dexamethasone, overnight; activation, % at 9.1 µM; 1% of 370,000 active; in the data active = activation above about 7.8%;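 note: 0% = vehicle wells and 100% = reference activator wells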
MsrA inhibitor: inhibits bovine methionine sulfoxide reductase A; purified bovine MsrA, absorbance read-out; inhibition, % at 15.5 µM; 0.75% of 360,000 active;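 note: 0% = vehicle wells with enzyme and 100% = reference inhibitor wells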
bovine MsrA act: activators of bovine methionine sulfoxide reductase A; activation, % at 10.6 µM; purified bovine MsrA, absorbance read-out; 0.3% of 360,000 active; in the data active = activation above about 7.5%;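 note: 0% = vehicle and 100% = reference activator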
ABCB6 inh MLPCN: inhibitors of human ABC transporter ABCB6 | Q9NP58 | K562-ABCB6 porphyrin accumulation, flow cytometry, 1 h; hits give low values | fluorescence ratio to DMSO, % at 10 µM | 0.19% of 360,000 active;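 active = fluorescence ratio to DMSO below 75%, the collection mean minus 3 SD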;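 note: signal is porphyrin accumulated inside mitochondria; 100% equals median channel fluorescence of DMSO control wells; lower ratio means ABCB6 inhibition with less porphyrin fluorescence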
Target sequence (Q9NP58 whole entry, looked up): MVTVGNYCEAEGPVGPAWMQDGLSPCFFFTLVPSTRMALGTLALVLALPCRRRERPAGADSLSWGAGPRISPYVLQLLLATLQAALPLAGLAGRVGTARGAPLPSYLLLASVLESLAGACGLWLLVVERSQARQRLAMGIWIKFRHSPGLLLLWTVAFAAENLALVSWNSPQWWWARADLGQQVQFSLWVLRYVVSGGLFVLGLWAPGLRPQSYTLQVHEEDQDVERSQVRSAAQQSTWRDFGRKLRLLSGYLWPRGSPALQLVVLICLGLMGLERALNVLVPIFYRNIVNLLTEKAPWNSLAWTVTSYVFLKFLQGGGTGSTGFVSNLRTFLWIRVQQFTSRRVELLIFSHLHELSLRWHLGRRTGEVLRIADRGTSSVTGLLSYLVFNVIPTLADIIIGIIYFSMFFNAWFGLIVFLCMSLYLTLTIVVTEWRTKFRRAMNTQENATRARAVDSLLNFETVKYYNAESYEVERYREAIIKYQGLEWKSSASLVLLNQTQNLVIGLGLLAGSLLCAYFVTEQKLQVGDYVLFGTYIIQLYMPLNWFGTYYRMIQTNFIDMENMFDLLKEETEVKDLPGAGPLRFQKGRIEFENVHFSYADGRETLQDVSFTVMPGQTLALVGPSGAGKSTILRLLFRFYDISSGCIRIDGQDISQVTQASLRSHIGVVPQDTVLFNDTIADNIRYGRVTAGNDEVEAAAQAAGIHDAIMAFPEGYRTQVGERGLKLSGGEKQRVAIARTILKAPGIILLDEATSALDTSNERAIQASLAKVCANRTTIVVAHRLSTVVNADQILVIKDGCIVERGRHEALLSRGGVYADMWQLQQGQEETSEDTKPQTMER
MsrA conf: confirmation of bovine MsrA inhibitors | shares compounds with MsrA inhibitor | purified bovine MsrA, absorbance read-out | inhibition, % at 15.5 µM | 41% of 2,300 active | AID 651822;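 note: coupled to thioredoxin reductase with NADPH and selenocystamine and DMSO as substrate; 0% = vehicle only and 100% = full effect of reference inhibitor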
Starred values were filed as active, the others as inactive; . = no result given. Shown are actives, neighbours in structure and some others; about 2.1% of the full set was active somewhere. Cut-off read from the data, not from the text of the source, unless noted: active = inhibition above about 4.5%; inactive = the rest.

SMILES	SMARCA2 activ	MsrA inhibitor	bovine MsrA act	ABCB6 inh MLPCN	MsrA conf
O=C(Nc1ccccc1Cl)c1cc(C2CCCCN2S(=O)(=O)c2ccc(F)cc2F)on1 (centres undefined)	-2	0	-3	97	.
O=C1OC(c2ccco2)=N/C1=C\c1ccc(-c2cccc(C(F)(F)F)c2)o1	-5	5.6*	-2	98	2
COc1cc(OC)cc(C(=O)Nc2nc3ccccc3[nH]2)c1	0	1	0	99	.
COc1ccc(C2/C(=C(/O)c3cnn(-c4ccccc4)c3C)C(=O)C(=O)N2CCN(C)C)cc1OC (centres undefined)	0	9.3*	-4	97	2
Cc1cccc(C(=O)Nc2nnc(SCC(=O)Nc3ccc4c(c3)oc3ccccc34)s2)c1	-5	1	-2	97	.
Cc1cc(-c2nc3ccccc3s2)ccc1N	0	4.7*	-3	103	3
CCOC(=O)CN1C(=O)Nc2ccc(Br)cc2C1c1ccccc1 (centres undefined)	3	0	-4	92	.
Cc1cc(-c2ccc(/C=N/n3cnnc3)o2)ccc1Cl	0	4.8*	-5	103	3
COc1cc(C(=O)N2CCC2(C)C(=O)NC(C)C)cc(OC)c1OC (centres undefined)	-2	-1	-2	101	.
CN(CC(=O)Nc1ccc(F)cc1Cl)Cc1cccs1	1	0	-3	91	.
O=C(N/N=C/c1ccc2ncccc2c1)c1ccco1	3	5.2*	-10	96	3
O=C(N/C(=C/c1ccc([N+](=O)[O-])cc1)C(=O)N1CCOCC1)c1ccco1	0	4.9*	-5	99	4
Cn1cc(Cc2ccc(C(=O)N3CCN(Cc4ccccc4)CC3)cn2)c2ccccc21	-4	0	0	95	.
CCN(CC)C(=O)c1cc2c(=O)n3cccc(C)c3nc2s1	5	4	-4	97	.
COC(=O)C1=C(C)N(Cc2ccccc2C(F)(F)F)C(=NCc2ccc3c(c2)OCO3)NC1c1ccc(Cl)cc1 (centres undefined)	2	-1	.	.	.
CC(=O)c1sc(NC(=O)c2ccc(Br)o2)nc1C	0	5.6*	-5	97	3
COc1ccc(/C=N/N(C)c2cc(=O)n(C)c(=O)[nH]2)cc1OC	0	11*	-4	104	7.0*
C#CCNC(=O)C[C@H]1C[C@@]2(C(=O)OC)C(=C[C@H](COCc3ccccc3)O[C@@H]2C)N(Cc2cccc3ccccc23)C1=O	-4	.	.	.	.
COc1ccc(OC)c(S(=O)(=O)N2CCCCC2C(=O)N2CCN(c3ccc(F)cc3)CC2)c1 (centres undefined)	-3	.	.	.	.
CCOC(=O)[C@@]12CCCC=C1N(CCc1ccc(Cl)cc1)C(=O)[C@H]2CC(=O)NCc1cccc(C(F)(F)F)c1	-5	.	.	.	.
COC(=O)[C@@H](NC(=O)c1ccccc1OC1CCN(S(C)(=O)=O)CC1)C(C)C	-1	2	-9	91	.
Cc1ccc(C)c(NC(=O)c2ccc(CS(=O)(=O)Cc3ccccc3C)o2)c1	-4	.	.	.	.
Fc1ccc(/C=C/c2nnc(-c3cccs3)o2)cc1	7	5.2*	-5	99	2
C/C(CC(=O)Nc1ccc(Cl)c(C(F)(F)F)c1)=N\NC(=O)c1ccccc1O	-1	1	-6	97	.
Cc1ccc(C(=O)C2=C(O)C(=O)N(CCCN3CCOCC3)C23C(=O)N(C)c2ccccc23)o1 (centres undefined)	0	10*	-1	104	6.2*
SMILES	SMARCA2 activ	MsrA inhibitor	bovine MsrA act	ABCB6 inh MLPCN	MsrA conf
COc1ccccc1C(=O)NCC[N+](C)(C)C	2	0	0	104	.
CCc1n[nH]c(=S)n1/N=C/c1cc(Br)c(OC)cc1OC	-1	16*	-5	96	10*
O=C1c2ccccc2[C@@H]2Cc3csc[n+]3[C@H]12	0	0	0	94	.
CS(=O)(=O)OC12CCCN(C1)/C(=C/c1ccc(Cl)cc1)C2 (centres undefined)	-2	.	.	.	.
CC(=O)Oc1ccc2c(=O)c(/C=N/c3cc(=O)[nH]c(=S)[nH]3)coc2c1	5	5.5*	-1	106	4
CCOc1cc(/C=C2/NC(=O)NC2=O)cc(Br)c1OCc1ccc(C(=O)O)cc1	-3	6.2*	-6	105	2
O=c1[nH]ncc(N/N=C/c2ccccc2)c1Cl	1	7.2*	-16	99	6.8*
Cc1ccc(C)n1-n1cnc2scc(-c3cccs3)c2c1=O	2	5.5*	-2	100	2
COc1ccc(-c2cc(-c3nnc4sc(Cc5cccs5)nn34)[nH]n2)cc1	-4	.	.	.	.
Cc1ccccc1-n1c(SCc2cccc(F)c2)nc2[nH]ncc2c1=O	-3	7.2*	-2	99	8.0*
COCCn1c(C)cc(C(=O)COc2nc3ccccc3nc2C)c1C	-4	4.8*	-12	99	2
O=C(O)Cc1sc(Nc2ccccc2)nc1-c1cccs1	2	4.9*	-7	719	0
NC(=O)c1ccc2nc(-c3ccccc3)c(-c3ccccc3)nc2c1	1	0	-6	99	.
O=C1CN(c2ccccc2)C(=S)N1c1ccccc1	1	0	-11	84	.
Clc1ccc(/C=N/Nc2ncnc3nc[nH]c23)cc1	4	4	-3	106	.
CCN(CC)C(=O)COc1cc(C)c(Cl)c(C)c1	-4	37*	-1	96	1
CN(C)c1ccc(/C=N/NC(=O)c2cc(=O)[nH]c3ccccc23)cc1	-3	7.1*	-2	104	5
Cc1ccc(C)c(OCC(=O)N/N=C\c2cccn2C)c1	-2	5.1*	-14	105	1
CCN(c1ccccc1)c1nc2nonc2nc1NCCO	-1	13*	-4	101	9.4*
O=C(Nc1cc(Br)ccc1O)c1cc(-c2ccccc2)on1	7	1	-3	94	.
COc1ccc(-c2cc(C(F)F)nc(-n3nc(C)cc3C)n2)cc1	1	15*	-3	99	16*
O=C1N=C(N2CCOCC2)S/C1=C/c1cccs1	1	5.4*	-16	98	5.4*
N#CC1=C(N)Oc2cc3ccccc3cc2C1c1cccnc1 (centres undefined)	-2	7.6*	-5	97	2
CC(=O)N1CC(C)Oc2ccc(S(=O)(=O)NC(CC(=O)O)c3ccc(C)cc3C)cc21 (centres undefined)	0	0	-6	109	.
COC(=O)C1=CN(c2ccc(Oc3ccccc3)cc2)C(N)=C(C#N)C1c1ccc(-c2ccccc2)cc1 (centres undefined)	1	1	.	.	.
CCOC(=O)N1CCN(C(=O)c2ccc3nc4ccsc4c(=O)n3c2)CC1	-1	5.1*	-3	99	2
CCCSc1nc2cc(S(=O)(=O)N3CCOCC3)ccc2n1CC	-1	-1	-7	95	.
